± gives the standard deviation.
Experiments:
Conditions in all cases: modulator concentration 10 µM
[1] = system: RAW-Dual (murine macrophage reporter line); test: NF-kB reporter (SEAP) activity fold change vs agonist alone; higher = enhanced NF-kB activity
How it was run: (§1)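 RAW-Dual murine macrophage reporter cells were seeded at 50 000 per well in 384-well plates and pre-incubated 1 hour at 37 °C with compound pin-transferred to 10 μM final. After 1 hour, a PRR agonist was added and cells incubated overnight. Supernatant NF-κB (SEAP, QUANTI-Blue, 620 nm absorbance) and IRF (Lucia luciferase, QUANTI-Luc, luminescence) signals were divided by the mean agonist-only control on the same plate to give fold change. Two replicate plates were averaged, with errors by propagation.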

[2] = system: RAW-Dual (murine macrophage reporter line); test: IRF reporter (Lucia luciferase) activity fold change vs agonist alone; higher = enhanced IRF activity
How it was run: as §1

[3] = system: RAW-Dual (murine macrophage reporter line); test: viability score (confluency relative to resting cells, overnight) (fraction); higher = more viable, active = viable (0.7 or more)
How it was run: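 Two confluency masks, generated with IncuCyte software over all imaged wells, were applied to IncuCyte images of RAW-Dual macrophages. The cells, in 384-well plates, had been exposed overnight to 10 μM final compound. The viability score is confluency as a fraction of resting cells, and a compound met the cutoff only with both masks above 70% of resting cells.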

[4] = agonist: CpG ODN 1826 0.5 ug/mL

Row | Compound | NF-kB reporter [1, 4] | NF-kB reporter ([1]; agonist: LPS 0.1 ug/mL) | NF-kB reporter ([1]; agonist: MPLA […]) | IRF reporter ([2]; agonist: 3'3'-cGAMP 10 ug/mL) | IRF reporter ([2]; agonist: LPS 0.1 ug/mL) | IRF reporter ([2]; agonist: MPLA […]) | viability score [3]
1 | CCOC(=O)CC(C(=O)OCC)P(=O)(c1ccccc1)c1ccccc1 (configuration not stated) | 0.85 ± 0.048 | 0.943 ± 0.086 | 1.02 ± 0.14 | 0.993 ± 0.061 | 1.17 ± 0.095 | 1.15 ± 0.23 | 1.01 (active)
2 | CN(C)CCCN1c2ccccc2CCc2ccccc21.Cl | 0.827 ± 0.069 | 1.04 ± 0.1 | 1.2 ± 0.07 | 0.737 ± 0.043 | 0.935 ± 0.089 | 0.824 ± 0.093 | 0.883 (active)
3 | COc1ccc(CC(N)C(=O)NC2C(CO)OC(n3cnc4c(N(C)C)ncnc43)C2O)cc1.Cl.Cl (configuration not stated) | 0.817 ± 0.068 | 0.514 ± 0.044 | 0.936 ± 0.094 | 0.699 ± 0.022 | 1.03 ± 0.13 | 1.3 ± 0.21 | 0.817 (active)
4 | CCC(C(=O)N1CC(Nc2cnccn2)C1)c1ccccc1 (configuration not stated) | 0.995 ± 0.052 | 1.06 ± 0.12 | 0.996 ± 0.14 | 1.03 ± 0.067 | 1.24 ± 0.085 | 1.19 ± 0.09 | 0.984 (active)
5 | O=C(NCC1CCN(C(=O)c2ccncc2)CC1)c1ccc(Oc2ccccc2)cc1 | 0.988 ± 0.058 | 0.954 ± 0.096 | 0.893 ± 0.026 | 0.873 ± 0.066 | 0.882 ± 0.057 | 0.932 ± 0.12 | 0.997 (active)
6 | Cc1cnc2c(c1NCCCO)c(=O)n(C)c(=O)n2C | 1.1 ± 0.1 | 1.01 ± 0.088 | 1.02 ± 0.027 | 0.881 ± 0.04 | 0.947 ± 0.11 | 0.887 ± 0.21 | 0.995 (active)
7 | O=C(NC1CCN(CCCCC2(C(=O)NCC(F)(F)F)c3ccccc3-c3ccccc32)CC1)c1ccccc1-c1ccc(C(F)(F)F)cc1 | 0.881 ± 0.043 | 0.952 ± 0.12 | 1.08 ± 0.062 | 0.983 ± 0.045 | 1.46 ± 0.33 | 1.44 ± 0.53 | 0.968 (active)
8 | CCOC(=O)C1=C(C)NC(C)=C(C(=O)OC)C1c1cccc(Cl)c1Cl (configuration not stated) | 0.824 ± 0.081 | 0.603 ± 0.053 | 0.764 ± 0.068 | 1.13 ± 0.06 | 1.35 ± 0.095 | 1.03 ± 0.17 | 0.859 (active)
9 | CCOc1ccc(-c2nc3c(c(C)nn3-c3ccccc3)c3cc(OC)c(OC)cc23)cc1 | 0.812 ± 0.063 | 0.934 ± 0.089 | 1.05 ± 0.095 | 0.948 ± 0.043 | 1.29 ± 0.075 | 1.48 ± 0.14 | 1 (active)
10 | Cc1cc(C(=O)Nc2ccccc2S(C)(=O)=O)no1 | 1.17 ± 0.069 | 1.04 ± 0.08 | 0.992 ± 0.055 | 0.995 ± 0.056 | 1.04 ± 0.05 | 1.06 ± 0.15 | 1 (active)
11 | COc1c(OC)c2occc2c2oc(=O)ccc12 | 1.14 ± 0.32 | 0.86 ± 0.083 | 0.941 ± 0.059 | 0.551 ± 0.018 | 0.586 ± 0.17 | 0.67 ± 0.07 | 0.968 (active)
12 | CCOC(=O)C1=C(C)NC(=O)N(C(C)=O)C1c1ccc(Br)cc1 (configuration not stated) | 0.554 ± 0.032 | 0.898 ± 0.1 | 0.868 ± 0.052 | 1.28 ± 0.044 | 1.66 ± 0.14 | 1.34 ± 0.2 | 0.621 (inactive)
13 | CCOc1ccccc1OCCCCOc1cccc(Cl)c1 | 0.947 ± 0.15 | 1.04 ± 0.093 | 0.951 ± 0.084 | 0.956 ± 0.025 | 1.21 ± 0.15 | 1.23 ± 0.2 | 1 (active)
14 | COCCN1CCC(NC(=O)c2cnc3ccccc3n2)CC1 | 0.441 ± 0.024 | 1.02 ± 0.085 | 1.35 ± 0.072 | 0.951 ± 0.05 | 1.14 ± 0.25 | 1.2 ± 0.48 | 0.935 (active)
15 | COC(=O)NN=Cc1cccs1 | 1.04 ± 0.19 | 1.05 ± 0.084 | 0.974 ± 0.11 | 0.987 ± 0.031 | 1 ± 0.096 | 1.22 ± 0.21 | 0.997 (active)
16 | CN1CCN2c3ccccc3Cc3ccccc3C2C1.Cl (configuration not stated) | 1 ± 0.14 | 1.07 ± 0.34 | 0.835 ± 0.058 | 0.68 ± 0.032 | 1.32 ± 0.3 | 1.2 ± 0.13 | 0.307 (inactive)
17 | Cc1cccc(N=c2scc(-c3ccc([N+](=O)[O-])cc3)n2-c2cccc(C)c2C)c1C | 0.863 ± 0.065 | 1.04 ± 0.078 | 0.906 ± 0.054 | 0.864 ± 0.029 | 1.37 ± 0.088 | 1.11 ± 0.16 | 1 (active)
18 | CN1CCN(C2=NC(=O)C(=Cc3ccc(Cl)cc3Cl)S2)CC1 | 0.833 ± 0.076 | 0.86 ± 0.068 | 1.15 ± 0.099 | 0.956 ± 0.051 | 1.42 ± 0.099 | 1.59 ± 0.18 | 0.999 (active)
19 | CCc1c2c(nc3ccc(OC(=O)N4CCC(N5CCCCC5)CC4)cc13)-c1cc3c(c(=O)n1C2)COC(=O)[C@]3(O)CC.Cl.O.O.O | 1.06 ± 0.25 | 1.41 ± 0.23 | 1.54 ± 0.55 | 0.866 ± 0.042 | 1.35 ± 0.35 | 1.2 ± 0.16 | 0.975 (active)
20 | COc1ccc(-c2cc(C(F)(F)F)n3nc(C(=O)Nc4cc(OC)c(OC)c(OC)c4)c(Cl)c3n2)cc1OC | 0.885 ± 0.081 | 1.01 ± 0.089 | 0.795 ± 0.058 | 0.566 ± 0.14 | 1.27 ± 0.19 | 1.1 ± 0.12 | 1.01 (active)
21 | COc1ccc(CNCc2ccc3ccccc3c2)cc1OC | 0.722 ± 0.064 | 1 ± 0.07 | 0.943 ± 0.05 | 0.784 ± 0.035 | 1.04 ± 0.059 | 0.961 ± 0.2 | 0.999 (active)
22 | O=C(O)c1cc(O)ccc1O | 0.972 ± 0.11 | 1.03 ± 0.055 | 0.977 ± 0.023 | 1.03 ± 0.078 | 0.969 ± 0.032 | 0.932 ± 0.11 | 0.996 (active)
23 | O=C(O)c1ccccc1O | 1.03 ± 0.23 | 1.04 ± 0.18 | 0.923 ± 0.052 | 0.925 ± 0.03 | 1.34 ± 0.12 | 1.23 ± 0.094 | 0.995 (active)
24 | COc1ccc(C(=O)NCc2ccc(OCCN(C)C)cc2)cc1OC.Cl | 0.988 ± 0.15 | 1.05 ± 0.079 | 0.925 ± 0.059 | 0.88 ± 0.027 | 1.21 ± 0.1 | 1.08 ± 0.085 | 0.994 (active)
25 | Cc1ccc(CNC(=O)CN(c2cccc3ccccc23)S(C)(=O)=O)cc1 | 0.97 ± 0.078 | 1.03 ± 0.098 | 0.957 ± 0.073 | 1.08 ± 0.031 | 1.47 ± 0.28 | 1.07 ± 0.096 | 1.01 (active)
26 | COc1cccc2c1C(=O)c1c(O)c3c(c(O)c1C2=O)C[C@@](O)(C(C)=O)C[C@@H]3O[C@H]1C[C@H](N)[C@H](O)[C@H](C)O1.Cl | 0.115 ± 0.0076 | 0.0574 ± 0.0063 | 0.0998 ± 0.0052 | 0.0163 ± 0.004 | 0.0195 ± 0.0046 | 0.0153 ± 0.0037 | 0.0601 (inactive)

Reference: the supplement of paper PMC10646978
